Laboratory results as given in article PMC7819943, “Rice protein-binding microarrays: a tool to detect cis-acting elements near promoter regions in rice”.
The full ranking holds about 68,000 sequences; the median of “fluorescence intensity (a.u.)” is about 9,100, and the highest 2% start at about 16,000. The full list was thinned out, with the highest values kept by preference.

Target: OsWRKY34 (Oryza sativa, UniProt Q0JBA9 1-250)
Assay: protein-binding microarray (RPBM); PBS, 2% BSA, 51.3 ng/ul salmon testes DNA, 50 uM zinc acetate, 200 nM TF, 25 C, 1 h; high values mean tight binding
Settings: protein: recombinant; tags: N-terminal polyhistidine and DsRed monomer fusion (pET32a); label: CyDye5-dUTP incorporated in the synthesized complementary strand; 3' TTTTT single-stranded linker to array surface; dsDNA, one strand shown
Procedure, shortened: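 Using Ni–NTA, transcription factors fused N-terminally to polyhistidine and DsRed were purified after expression in E. coli BL21-CodonPlus. These were incubated at 200 nM with a blocked, double-stranded custom Agilent array for 1 h at 25 °C in a buffer containing 50 µM zinc acetate, and the array was washed. The binding signal is per-feature fluorescence intensity (arbitrary units) on an Axon 4000B scanner.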

OsWRKY34, sequence (Q0JBA9 entry or part of it): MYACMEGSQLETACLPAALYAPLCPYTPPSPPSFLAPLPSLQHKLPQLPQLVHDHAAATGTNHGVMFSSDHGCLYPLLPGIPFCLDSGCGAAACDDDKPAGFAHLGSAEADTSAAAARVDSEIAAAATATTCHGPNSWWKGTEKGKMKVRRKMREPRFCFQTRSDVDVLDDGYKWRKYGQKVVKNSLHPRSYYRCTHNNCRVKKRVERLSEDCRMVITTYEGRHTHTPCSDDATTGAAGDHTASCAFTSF

Row | Sequence | binding signal
1 | ACAACTGACTTACCCTTTCTGACTTGCAGATCAATTTGTCCGGAGTCACCTAGTGCAG | 9050 fluorescence intensity (a.u.)
2 | GATTTCTGTGTTTTTCCTGTGGTCCAATCAAACGGTCATTCGGAGTCACCTAGTGCAG | 12700 fluorescence intensity (a.u.)
3 | AATATAGTTGCTGATGCGCTGTCCAGGATGCCTGTTATACCGGAGTCACCTAGTGCAG | 9400 fluorescence intensity (a.u.)
4 | GCTTCCTCGGCCTCGGGCCGCGTCTCCATGGTCGACTTGACGGAGTCACCTAGTGCAG | 11200 fluorescence intensity (a.u.)
5 | ATATCCCTTCTCTTCCCTCATCTCTCCACCTCTTCCATCTCGGAGTCACCTAGTGCAG | 8890 fluorescence intensity (a.u.)
6 | CCGACTGCTCAATCACCACCGGTCTGACCGGCTACCAGAGCGGAGTCACCTAGTGCAG | 17200 fluorescence intensity (a.u.)
7 | CGTACTATAATTTTGTCATTCCTGTTGAAATTTTATAATTCGGAGTCACCTAGTGCAG | 9340 fluorescence intensity (a.u.)
8 | ATAGGTGCCGGTTCTATTTTGGTATAGGGGTCGGTTGTTTCGGAGTCACCTAGTGCAG | 11700 fluorescence intensity (a.u.)
9 | TTCTCCGCGCTGCAGTCCTCGCCACAACTCGTCGGCCGAACGGAGTCACCTAGTGCAG | 11600 fluorescence intensity (a.u.)
10 | GTAGATGTAGTAGCTAGCTTTTGTTAATTTCAACGTTCCACGGAGTCACCTAGTGCAG | 8380 fluorescence intensity (a.u.)
11 | GACGAATGGTCAAACACGTACTAAAAAGTCAACGGTGTCACGGAGTCACCTAGTGCAG | 12200 fluorescence intensity (a.u.)
12 | TCCTTGGGCTTTTTTTCTTGTTCGGGGTTGAGAGGCAATGCGGAGTCACCTAGTGCAG | 18700 fluorescence intensity (a.u.)
13 | TCCGTGTCCAATGTTTGACCATCCGTCTTATTTAAAAAAACGGAGTCACCTAGTGCAG | 8070 fluorescence intensity (a.u.)
14 | GATGCCATTTTTAAACAATTCCATGCCTTGTTTCCATTTCCGGAGTCACCTAGTGCAG | 13400 fluorescence intensity (a.u.)
15 | TACATGTTTGACTTTGACTTGGTTTTTGGATATTTCATTTCGGAGTCACCTAGTGCAG | 9170 fluorescence intensity (a.u.)
16 | TAATTCATGGTTGGTTTTTAATTATATTTCCCTCCTTAAACGGAGTCACCTAGTGCAG | 9580 fluorescence intensity (a.u.)
17 | CTCCCTTGCCGTCCCAGTTTCCCTGTATTCTGCATGCCGTCGGAGTCACCTAGTGCAG | 9850 fluorescence intensity (a.u.)
18 | TTTTGGTTTTATGAGGCGGTGGATGGATACTTGTTACACTCGGAGTCACCTAGTGCAG | 10300 fluorescence intensity (a.u.)
19 | CTGGGATTTGGTGGAGCTCCTGCGGTGGGGTGCCAGTGATCGGAGTCACCTAGTGCAG | 12200 fluorescence intensity (a.u.)
20 | CTCTCCTCTCCTCGCTTCTTCGTCTCGCTTGCTCGCTCGCCGGAGTCACCTAGTGCAG | 8550 fluorescence intensity (a.u.)
21 | AGAGCGGGTGGGAGGCGAAGTAGACAGGGGCGGGGCGCATCGGAGTCACCTAGTGCAG | 15700 fluorescence intensity (a.u.)
22 | GCTTCTGCTTCTTCTTGTTCTTGTTGCTGTTGGTAATACTCGGAGTCACCTAGTGCAG | 11000 fluorescence intensity (a.u.)
23 | CTTCACTCTTGATTCAAAAGGTTTTATTTTTTTTTCTGGTCGGAGTCACCTAGTGCAG | 8530 fluorescence intensity (a.u.)
24 | ATGGAATCGATCACCTGCAATGCAACACCGTGCCATAATCCGGAGTCACCTAGTGCAG | 8520 fluorescence intensity (a.u.)

Row | Sequence | binding signal
25 | GGCGGTGGGTGGGTGGAGCCGTGGAGGGATGGAGGGAGGGCGGAGTCACCTAGTGCAG | 37900 fluorescence intensity (a.u.)
26 | GTGGCTGCGTGTGGTGGCGTTGCACGGCTCGGGTGGGCTCCGGAGTCACCTAGTGCAG | 8660 fluorescence intensity (a.u.)
27 | GGGAGCGGGTGGGAGTGGCCGGCGCGGAGGACGACGGCGGCGGAGTCACCTAGTGCAG | 8280 fluorescence intensity (a.u.)
28 | TTGATCCTTTTTCGCCGCTCACGCCGAGCTGCCCCGACAACGGAGTCACCTAGTGCAG | 8340 fluorescence intensity (a.u.)
29 | GTTTTGATTGGCATATGGTCCCTCCAATCCGTGTAATTGTCGGAGTCACCTAGTGCAG | 8320 fluorescence intensity (a.u.)
30 | CACTCAACCTAACTGTTGAACGGTCCTGTTCTGGCCAACGCGGAGTCACCTAGTGCAG | 8890 fluorescence intensity (a.u.)
31 | TCTTTGTTATAATTATGGGGTTGGTTTTATTCGTTTTCGACGGAGTCACCTAGTGCAG | 21900 fluorescence intensity (a.u.)
32 | CGGTTTCGTTTGAGATTTTTTTTTGGTGGTTTTGATTTCGCGGAGTCACCTAGTGCAG | 8640 fluorescence intensity (a.u.)
33 | CGCCTGTCAAATCCTAGTCAGGGAATCTGTCTTCCATCTACGGAGTCACCTAGTGCAG | 9100 fluorescence intensity (a.u.)
34 | ATTTGTCATTTTTTCTATGTGTATATGTTGTATTTTGAGCCGGAGTCACCTAGTGCAG | 8430 fluorescence intensity (a.u.)
35 | TCCCACGATTTCCTTTCCTGCTTTTCTCATCCCTTTTGTTCGGAGTCACCTAGTGCAG | 16500 fluorescence intensity (a.u.)
36 | CTGCCACGTCACATTTGCCGCCCTCTGGGAGGGCGATTTTCGGAGTCACCTAGTGCAG | 8580 fluorescence intensity (a.u.)
37 | CAAACGTTGGAAAAAAGTCAACGGCGTCATATATTTTAATCGGAGTCACCTAGTGCAG | 15800 fluorescence intensity (a.u.)
38 | CTTGGCTGTTCTTGGGTGGGTGAGGTGGGGCGGTCGGATCCGGAGTCACCTAGTGCAG | 17100 fluorescence intensity (a.u.)
39 | CTTTGCGTCTCCTCCCCTTTCTAATCCACTTTTTATTTTTCGGAGTCACCTAGTGCAG | 9730 fluorescence intensity (a.u.)
40 | AACTTTCTCCCACCGGCCACCGCGCGTCTCTTGCCACGACCGGAGTCACCTAGTGCAG | 12200 fluorescence intensity (a.u.)
41 | GTGGGTCCACTTGCTACACATACCACCCCACTTAAACTTTCGGAGTCACCTAGTGCAG | 8640 fluorescence intensity (a.u.)
42 | CTGATCGAATACTCTAGCATTGCGATCTTTCCAAATTTGCCGGAGTCACCTAGTGCAG | 8510 fluorescence intensity (a.u.)
43 | GTACTCCCTCCATCCCTAAATGTTTGACGCCGTTGACTTTCGGAGTCACCTAGTGCAG | 16000 fluorescence intensity (a.u.)
44 | TTTTCATCTGAGCTTATGTTCCAACTTTTATTTTTAATCACGGAGTCACCTAGTGCAG | 8780 fluorescence intensity (a.u.)
45 | ATAGTTTGTTGTTTCCCAGACATAATTTTTACTAGCTTATCGGAGTCACCTAGTGCAG | 9630 fluorescence intensity (a.u.)
46 | GGGACCCGATTTGGGCGGTATATACCTTACTTCACGTGCACGGAGTCACCTAGTGCAG | 8920 fluorescence intensity (a.u.)
47 | GTTTCAGGTTTTTGCAGCCAACAGTTTTGCTGATTTTTTACGGAGTCACCTAGTGCAG | 9480 fluorescence intensity (a.u.)
